# Source: PubChem BioAssay
# aSyn UTR act: Activators via SNCA 5'UTR binding, MLPCN; alpha-synuclein 5'UTR reporter, activators screen; activity score, % (tested at 7.5 µM), hits read low; 7.1% of 300,000 active; AID 1814; in the data active = activity score below about -60%
# Numbers stand for hits; i = inactive. These entries were drawn from the full list.
SMILES,aSyn UTR act
OCCNCc1ccc(OCc2ccc(Cl)cc2Cl)cc1,-83.8
Cn1c(O)c(N=Nc2ccc(F)cc2)c2ccccc21,-62.0
Nc1ccc(O)c2c(=O)cc(-c3ccccc3Cl)oc12,-100.3
O=C(CCNC(=O)c1ccc(Cl)cc1)NCCC1=CCCCC1,-124
O=C1c2ccccc2C(=O)N1CCCOc1ccccc1,-61.8
CC1CCN(c2ccc(NC(=O)Cc3ccccc3)cc2)CC1,-82.5
Cc1cnc(NC(=O)Nc2ccc(Cl)cc2)s1,-186.8
O=C1CC(/C=C/c2ccc(Cl)cc2)=Nc2ccccc2N1,-225.7
CC(C)OC(=O)/C(=C/c1ccc2c(c1)c1ccccc1n2C)NC(=O)c1ccccc1,-145.9
Cc1nc(Nc2ccccc2)c2oc3ccc(Cl)cc3c2n1,-93.1
Oc1ccc(CN2CCN(c3ccccc3)CC2)c2cccnc12,i
Cc1csc(NC(=O)c2cnccn2)n1,-104.6
CCOC(=O)/C(=C/c1ccccc1)NC(=O)c1ccco1,-65
Cc1cccc(C(=O)Nc2cccc(OC(=O)c3cccc(C)c3)c2)c1,-115
O=C(NC1CCCCC1)c1cc(-c2ccc(F)cc2)on1,-155.8
S=c1[nH]nc(-c2ccc(Cl)cc2Cl)n1-c1ccccc1,-199
Oc1ccc(/C=N/Nc2cccc(Cl)n2)c(O)c1,-244.0
O=C(Nc1nnc(C2CC2)s1)c1cc(-c2ccccc2)nn1-c1ccccc1,-94.5
COC(=O)[C@@H]1CCCN1C(=O)CCc1nnc(CCC2CCCCC2)o1,-116
Cc1cc2oc(C(=O)Nc3c(C)n(C)n(-c4ccccc4)c3=O)c(C)c2cc1C,-63.5
CN(C(=O)c1cccc(N2C(=O)C3C4C=CC(C4)C3C2=O)c1)C1CCCCC1 (stereo not drawn),-102
O=C(Nc1ccccc1C(F)(F)F)c1ccc2nccnc2c1,-89.0
COC(=O)c1cc2c(=O)c3ccccc3oc2nc1C,-172
O=C1C(c2ccccc2)=[N+]([O-])c2ccccc21,-94
Cn1ccc(C(=O)Oc2ccc(C(=O)Nc3ccc(F)cc3F)cc2)n1,-121.6
SMILES,aSyn UTR act
O=C(Nc1ccc2ncccc2c1)c1ccccc1Br,-297
Cc1cccnc1NC(=O)COc1ccc2c(c1)CCC2,-94
Cc1ccc(NC(=S)NC(=O)c2ccc(F)cc2)cc1S(=O)(=O)Nc1cccc(Cl)c1,i
CCOc1ccc2cc(C(=O)NCc3ccccc3)c(=N)oc2c1,-101.9
COc1ccc(-c2nc3ccccn3c2NCc2ccc3c(c2)OCO3)cc1,-91
Cc1c(C(=O)NNC(=S)Nc2cccc(Cl)c2)nnn1-c1ccccc1,-68.8
COc1cc(C(=O)Nc2ccc(C(C)=O)cc2)c(Br)c(OC)c1OC,-83
CC(O)/C=C/c1ccc2ccccc2n1 (stereo not drawn),-153.6
COc1ccc2cc(C(=O)c3ccccc3)c(=O)oc2c1,-151.2
O=C(CCCN1C(=O)/C(=C/c2ccccc2Cl)SC1=S)NNC(=O)c1ccc(Cl)cc1,i
CCCOc1ccc(-c2cnc(N)s2)cc1,-157.9
CCOc1c(OC(C)=O)ccc(/C=C/c2ccc3cccc(OC(C)=O)c3n2)c1[N+](=O)[O-],-378
Cc1ccc(C(=O)/C=C/Nc2ccc([N+](=O)[O-])cc2Br)cc1,-124.4
CCOC(=O)c1ccc(NC(=O)c2ccnn2C)cc1,-159.2
COc1ccc(Cl)cc1NC(=O)C1Cc2ccccc2CN1S(C)(=O)=O (stereo not drawn),i
Cc1nn(-c2ccccc2)c(Cl)c1/C=N\NC(=O)c1cnccn1,-105.8
CCOC(=O)Cc1csc(NC(=O)/C=C\c2ccccc2Cl)n1,-194
Cc1cccc(-n2cnc(C(=O)NC3CCCCCC3)c2)n1,-101
CSc1nc(N)nc(SCC(=O)c2ccccc2)c1C#N,-76.0
COc1ccc(OCc2cc(C(=O)N3CCCN(C(C)=O)CC3)no2)c(Cl)c1,-74.6
O=C(Cc1ccccc1F)Nc1nc(-c2ccc(F)c(F)c2)cs1,-85
CC(C)CCNC(=O)c1cc2c(=O)n3ccccc3nc2s1,-146.0
O=C(COc1ccc([N+](=O)[O-])cc1)Nc1nc(-c2ccccn2)cs1,i
O=C(Nc1ccc(N2CCOCC2)cc1)c1cn2ccccc2n1,i
Cc1nn(-c2ccccc2)c(C)c1C(=O)NCCc1ccccc1,-82
SMILES,aSyn UTR act
Cc1ccc(NC(=S)NC(=O)C2CCC2)cc1C,-95.4
C/C(=N\Nc1nc2c(s1)CCCC2)c1ccccc1,-178.1
C/C(=N/NC(=O)c1cccs1)c1cccc(N)c1,-86
O=C(c1ccco1)N1CCN(c2ccc(Cl)c(Cl)c2)CC1,-121
COCC1CCN(Cc2nc(-c3ccc4c(c3)OCO4)no2)C1 (stereo not drawn),-114.4
CC(=O)Nc1sc(N/N=C/c2ccc(N(C)C)cc2)nc1-c1ccc(C)cc1,-68
N#CC1=C2Sc3ccccc3N2CCCC1=O,-171
Cc1ccc(/C=C/C(=O)Nc2ccccc2C(N)=O)cc1,-86
COc1ccc(NCc2nc3ccccc3n2CCOc2ccc(C)cc2)cc1,-114.2
COc1cc(/C=N/NC(=O)CN2CCOCC2)ccc1OCc1ccccc1,-96.6
COn1c(-c2ccccc2)nc2ccc(Cl)cc21,-138
Cc1ccc(Nc2ncnc(-n3cccc3)n2)cc1Cl,-125
c1ccc(-c2cnc(-c3ccccc3)nc2)cc1,-66.4
